Measured values from PubChem BioAssay AID1159580 (chemical genetic matrix, 2015).
In all, about 5,500 compounds went through this assay and about 2,000 (36%) were called active. Roughly 18% stayed inconclusive and do not appear here. No stated cut-off is given here; in the data, active means normalized growth mostly below about 0.91 (no sharp cut-off); inconclusive means no clear call, values can overlap the other calls; inactive means mostly above about 0.92. Some of the results follow.

Assay: chemical genetic growth profiling, strain panel (AID 1159580);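 further: tested at 20 µM; growth read once vehicle control cultures reached saturation at 30 °C; 1 = growth at the plate median or of vehicle wells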
Conditions: S. cerevisiae deletion strains, growth OD

Measured: normalized growth

CCOC(=O)Nc1nc2ccccc2[nH]1
inactive: locus YAL021C, strain ccr4, stronger effect = lower value 0.936 | locus YAL026C, strain drs2, stronger effect = lower value 0.977 | locus YAL030W, strain snc1, stronger effect = lower value 0.96 | locus YBL061C, strain skt5, stronger effect = lower value 0.982 | locus YBR009C, strain hhf1, stronger effect = lower value 0.967 | locus YBR023C, strain chs3, stronger effect = lower value 0.995 | locus YBR171W, strain sec66, stronger effect = lower value 0.965 | locus YBR231C, strain swc5, stronger effect = lower value 0.988 | locus YBR279W, strain paf1, stronger effect = lower value 0.991 | locus YCL011C, strain gbp2, stronger effect = lower value 0.979 | locus YCL016C, strain dcc1, stronger effect = lower value 0.995 | locus YCL061C, strain MRC1, stronger effect = lower value 0.992 | locus YCL069W, strain vba3, stronger effect = lower value 0.992 | locus YCR088W, strain abp1, stronger effect = lower value 0.99 | locus YDL005C, strain med2, stronger effect = lower value 0.994 | locus YDL040C, strain nat1, stronger effect = lower value 0.994 | locus YDR001C, strain nth1, stronger effect = lower value 0.97 | locus YDR069C, strain doa4, stronger effect = lower value 0.902 | locus YDR137W, strain rgp1, stronger effect = lower value 0.865 | locus YDR159W, strain sac3, stronger effect = lower value 0.979 | locus YDR195W, strain ref2 1.13 | locus YDR297W, strain sur2, stronger effect = lower value 0.964 | locus YDR334W, strain swr1, stronger effect = lower value 0.947 | locus YDR335W, strain msn5, stronger effect = lower value 0.989 | locus YDR392W, strain spt3, stronger effect = lower value 0.972 | locus YEL003W, strain gim4, stronger effect = lower value 0.972 | locus YEL037C, strain rad23, stronger effect = lower value 0.984 | locus YEL061C, strain CIN8 (second series), stronger effect = lower value 0.983 | locus YER015W, strain faa2, stronger effect = lower value 0.972 | locus YER016W, strain bim1, stronger effect = lower value 0.994 | locus YER111C, strain swi4, stronger effect = lower value 0.991 | locus YER155C, strain BEM2 (second series), stronger effect = lower value 0.977 | locus YFR010W, strain ubp6, stronger effect = lower value 0.937 | locus YGL167C, strain pmr1, stronger effect = lower value 0.984 | locus YGL173C, strain kem1, stronger effect = lower value 0.953 | locus YGL227W, strain vid30, stronger effect = lower value 0.986 | locus YGL240W, strain doc1, stronger effect = lower value 0.941 | locus YGL253W, strain hxk2, stronger effect = lower value 0.982 | locus YHR013C, strain ard1, stronger effect = lower value 0.956 | locus YHR027C, strain rpn1, stronger effect = lower value 0.962 | locus YHR030C, strain SLT2, stronger effect = lower value 0.969 | locus YHR079C, strain IRE1, stronger effect = lower value 0.976 | locus YHR142W, strain chs7, stronger effect = lower value 0.986 | locus YJL092W, strain hpr5, stronger effect = lower value 0.999 | locus YJL095W, strain BCK1 (second series), stronger effect = lower value 0.975 | locus YJL095W, strain BCK1, stronger effect = lower value 0.987 | locus YJL115W, strain asf1, stronger effect = lower value 0.961 | locus YJL129C, strain trk1, stronger effect = lower value 1.03 | locus YJL154C, strain vps35, stronger effect = lower value 0.982 | locus YJL164C, strain tpk1, stronger effect = lower value 0.986 | locus YJL166W, strain qcr8, stronger effect = lower value 0.977 | locus YJL187C, strain SWE1, stronger effect = lower value 0.988 | locus YJR066W, strain TOR1, stronger effect = lower value 0.923 | locus YKL160W, strain elf1, stronger effect = lower value 0.985 | locus YKR026C, strain gcn3, stronger effect = lower value 0.996 | locus YKR091W, strain srl3, stronger effect = lower value 0.987 | locus YLL001W, strain dnm1, stronger effect = lower value 0.987 | locus YLL026W, stronger effect = lower value 0.974 | locus YLL041C, strain sdh2, stronger effect = lower value 0.978 | locus YLR027C, strain aat2, stronger effect = lower value 0.985 | locus YLR113W, strain HOG1, stronger effect = lower value 1.03 | locus YLR221C, strain rsa3, stronger effect = lower value 0.988 | locus YLR258W, strain gsy2, stronger effect = lower value 0.984 | locus YLR262C, strain YPT6 (second series), stronger effect = lower value 0.933 | locus YLR320W, strain mms22, stronger effect = lower value 0.966 | locus YLR342W, strain FKS1, stronger effect = lower value 0.988 | locus YLR357W, strain rsc2, stronger effect = lower value 0.92 | locus YLR370C, strain arc18, stronger effect = lower value 0.986 | locus YLR384C, strain iki3, stronger effect = lower value 0.978 | locus YML120C, strain ndi1, stronger effect = lower value 0.998 | locus YMR058W, strain fet3, stronger effect = lower value 0.968 | locus YMR125W, strain sto1, stronger effect = lower value 1 | locus YMR129W, stronger effect = lower value 0.981 | locus YMR205C, strain PFK2, stronger effect = lower value 0.904 | locus YMR231W, strain pep5, stronger effect = lower value 0.989 | locus YNL071W, strain lat1, stronger effect = lower value 0.985 | locus YNL183C, strain NPR1, stronger effect = lower value 0.942 | locus YNL209W, strain ssb2, stronger effect = lower value 0.971 | locus YNL248C, strain rpa49, stronger effect = lower value 0.998 | locus YNL322C, strain KRE1 (second series), stronger effect = lower value 0.983 | locus YNR049C, strain mso1, stronger effect = lower value 0.983 | locus YOR001W, strain rrp6, stronger effect = lower value 0.97 | locus YOR070C, strain gyp1, stronger effect = lower value 0.983 | locus YOR080W, strain dia2, stronger effect = lower value 0.971 | locus YOR083W, strain WHI5, stronger effect = lower value 0.974 | locus YOR106W, strain vam3, stronger effect = lower value 0.927 | locus YOR231W, strain MKK1, stronger effect = lower value 0.954 | locus YOR265W, strain rbl2, stronger effect = lower value 0.987 | locus YOR270C, strain vph1, stronger effect = lower value 0.868 | locus YOR290C, strain snf2, stronger effect = lower value 0.895 | locus YPL051W, strain arl3, stronger effect = lower value 0.987 | locus YPL078C, strain atp4, stronger effect = lower value 0.986 | locus YPL106C, strain sse1, stronger effect = lower value 0.956 | locus YPL240C, strain hsp82, stronger effect = lower value 0.991 | locus YPL256C, strain CLN2, stronger effect = lower value 0.987
